Assay results: PubChem BioAssay (NCATS)
Results filed as inconclusive are left out. Calls of active or inactive are those of the source. Calls come from the whole dose curve; as a rule, active = well fitted inhibition curve with a large enough effect; inconclusive = small, poorly fitted or top-dose-only effect; inactive = flat fitted curve, though single readings scatter. *1 amine or outer side, *2 acyl side, *3 side chain or, on linkers, in order; H or OH if unused. Where a SMILES comes first, the peptide text is derived from it. [ ]: non-standard residue; d: D form. X13 = O=C(C(CC(O)CO)O[*:1])[*:2]; NMeV = CN[CH](C(=O)O)C(C)C; NMeA = CN[CH](C)C(=O)O; βAla = NCCC(=O)O

Target: Glutathione peroxidase 1 (Homo sapiens) (UniProt P07203)
Sequence (P07203 whole entry, looked up): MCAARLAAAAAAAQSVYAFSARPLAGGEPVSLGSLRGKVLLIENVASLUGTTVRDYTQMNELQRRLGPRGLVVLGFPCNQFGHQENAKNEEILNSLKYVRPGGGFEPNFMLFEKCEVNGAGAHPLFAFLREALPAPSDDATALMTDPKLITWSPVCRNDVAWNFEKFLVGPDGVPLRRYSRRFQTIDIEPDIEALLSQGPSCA
Test: Primary qHTS Assay for Inhibitors of Recombinant Selenoprotein Glutathione Peroxidase 1 (GPX1) (AID 1845191); note: nearly all actives have a fitted effect of over 65% in size
Conditions: recombinant GPX1, GR-coupled NADPH fluorescence, 15 min; series mostly up to 27.7 µM; activity, negative = inhibition: at the top concentration
How it was run: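 GR-coupled readout: NADPH consumption tracked by fluorescence, ex 340/em 450 nm, at t=0 and after 15 min at RT. Final mix 10 nM GPX1, 1 mM GSH, 0.5 mM CHP, 0.5 mM NADPH, 100 nM GR, 0.01% BSA, following 30 min enzyme–compound preincubation.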
% is set by controls: 0 for no effect and ±100 for the full control effect.

Compound	outcome	activity, negative = inhibition
C/C=C/C=C/C=C/C(=O)O[C@@H]1C=C(CO)[C@](O)(CO)[C@@]2(C)CCCC(C)(C)[C@H]12	inactive	
CCC(C)C1NC(=O)C2CCCN2C(=O)C(CC(O)CO)OC(=O)CCNC(=O)C(C)N(C)C(=O)C(C(C)C)N(C)C1=O (centres undefined) (cyclo([X13]PI[NMeV][NMeA][βAla]); configuration not given here)	inactive [at 15.3 µM]	
C[C@@H]1O[C@@H](O[C@H]2[C@H](OC(=O)[C@]34CCC(C)(C)C[C@H]3C3=CCC5[C@@]6(C)CC[C@H](O[C@@H]7O[C@H](CO[C@@H]8OC[C@H](O)[C@H](O)[C@H]8O[C@@H]8OC[C@@H](O)[C@H](O)[C@H]8O)[C@@H](O)[C@H](O)[C@H]7O)C(C)(C)C6CC[C@@]5(C)[C@]3(C)C[C@H]4O)O[C@H](CO)[C@@H](O)[C@@H]2O)[C@H](O[C@@H]2O[C@H](CO)[C@@H](O)[C@H](O)[C@H]2O)[C@H](O)[C@H]1O[C@@H]1OC[C@@H](O)[C@H](O[C@@H]2OC[C@@H](O)[C@H](O)[C@H]2O)[C@H]1O (some centres undefined)		-6.82% [at 9.52 µM] (inactive)
C=C1CC[C@@]2(OC1)O[C@H]1CC3[C@@H]4CC=C5C[C@H](O[C@H]6OC[C@@H](O)C(O)[C@@H]6O[C@@H]6O[C@@H](C)[C@H](O)[C@@H](O[C@@H]7O[C@H](CO)[C@@H](O)[C@H](O)[C@H]7O)[C@H]6O)C[C@@H](O)[C@]5(C)C4CC[C@]3(C)[C@H]1[C@@H]2C (some centres undefined)		-9.14% [at 15.3 µM] (inactive)
COc1c2ccoc2nc2c(OC)c(O[C@@H]3O[C@@H](C)[C@H](O)[C@@H](O[C@@H]4O[C@H](CO)[C@@H](O)[C@H](O)[C@H]4O)[C@H]3OC(C)=O)ccc12		-30.1% [at 15.3 µM] (inactive)
CC(C)(Oc1ccc(-c2nc3cc(Cl)ccc3s2)cc1)C(=O)O		-2.7% [at 48.8 µM] (inactive)
C[C@@H]1O[C@@H](O[C@H]2[C@H](OC(=O)[C@]34CCC(C)(C)C[C@H]3C3=CCC5[C@@]6(C)C[C@@H](O)[C@@H](O[C@@H]7O[C@H](CO)[C@@H](O)[C@H](O)[C@H]7O)[C@@](C)(CO)C6[C@H](O)C[C@@]5(C)[C@]3(C)CC4)OC[C@H](O)[C@@H]2O)[C@H](O)[C@H](O[C@@H]2OC[C@](O)(CO)[C@H]2O)[C@H]1O[C@@H]1OC[C@@H](O)[C@H](O[C@H]2O[C@H](C)[C@@H](O)[C@H](O)[C@@H]2O)[C@H]1O (some centres undefined)	inactive [at 9.52 µM]	
CCCN1CCC[C@@H](c2cccc(S(C)(=O)=O)c2)C1		-13% [at 48.8 µM] (inactive)
COc1cc(CC2COC(c3ccc(OC4OC(CO)C(O)C(O)C4O)c(OC)c3)C2CO)ccc1O (centres undefined)	inactive	
C=Cc1ccc(O[C@@H]2O[C@H](CO[C@@H]3O[C@@H](C)[C@H](O)[C@@H](O)[C@H]3O)[C@@H](O)[C@H](O)[C@H]2O)cc1		-0.437% (inactive)
COc1ccc(C(=O)OC2C3C=COC(OC4OC(CO)C(O)C(O)C4O)C3C3(CO)OC23)cc1OC (centres undefined)		3.8% (inactive)
C=C1C[C@]23C[C@H]1CC[C@H]2[C@]1(C)CC[C@H](O)[C@@](C)(C(=O)O)[C@H]1[C@@H]3C(=O)O		-15.1% (inactive)
O=C(NCCN1CCCC1)c1cc(-c2ccc(CN3CCOCC3)cc2)nc2ccc(F)cc12	inactive	
COc1ccc2c(c1)C=C1Cn3c-2c(C2CCCCC2)c2ccc(cc23)C(=O)NS(=O)(=O)N(C)CCOCCN(C)C1=O		-29.4% [at 48.8 µM] (inactive)
C/C=C/C1OC2=C(C(=O)OC2(C)O)C(O)C1O (centres undefined)		-5.04% [at 48.8 µM] (inactive)
O=C(NC/C=C/CN1CCN(c2cccc(Cl)c2Cl)CC1)c1ccc(-c2ccccn2)cc1		-21.3% [at 48.8 µM] (inactive)
O=C(O)[C@H](Cc1ccccc1)Oc1ccc(-c2ccccc2)cc1	inactive [at 48.8 µM]	
CC1=CCC(O)C2(C)CCC3C(C)C(=O)OC3C12 (centres undefined)		-8.21% [at 48.8 µM] (inactive)
CCOC(=O)CSc1nc2c(sc3ccccc32)c(=O)n1CCCN1CCCC1		2.6% [at 48.8 µM] (inactive)
C/C(=C\CC/C(C)=C/CC[C@]1(C)CCc2cc(O)cc(C)c2O1)CC/C=C(\C)C(=O)O	inactive	
C=C1C2(C)CC3C4(C)C=CC(=O)OC(C)(C)C4CCC3(C)C1(C(=O)OC)C(=O)C(C)(O)C2=O (centres undefined)	inactive	
CCC(C)/C=C(C)/C=C/C1=CC2=C(Cl)C(=O)C(C)(OC(C)=O)C(=O)C2=CN1CCCCC(N)C(=O)O (centres undefined)		0.0192% (inactive)
CC/C=C\C(O)C(O)C1=C(C)C(=O)C2(O1)C(=O)NC(OC)(C(=O)c1ccccc1)C2O (centres undefined)		2.18% (inactive)
C=C1CC[C@@H]2[C@](C)(CO)[C@H](O[C@@H]3O[C@H](CO)[C@@H](O)[C@H](O)[C@H]3O)CC[C@@]2(C)[C@@H]1C/C=C1/C(=O)OC[C@H]1O		-5.61% (inactive)
